Results: PubChem BioAssay (NCATS)
Unmarked numbers belong to inactive results. Active and inactive are the calls of the source. Calls follow the shape of the dose curve; as a rule, active = well fitted curve in the direction sought with a large enough effect; inconclusive = small, poorly fitted or top-dose-only effect, or another doubt; inactive = no such curve, though single readings can be large or run the other way.

What follows are compounds tested against Galactokinase (Homo sapiens) (UniProt P51570) (assay: qHTS Validation Assay for Inhibitors of Human Galactokinase (GALK) (AID 493189; also: 0% is about no effect)). Settings: purified human GALK enzyme activity, qHTS 7-point titration; series mostly up to 57.5 µM; activity change, negative = inhibition: at the top concentration.
Sequence of Galactokinase (Homo sapiens) (P51570 whole entry, looked up): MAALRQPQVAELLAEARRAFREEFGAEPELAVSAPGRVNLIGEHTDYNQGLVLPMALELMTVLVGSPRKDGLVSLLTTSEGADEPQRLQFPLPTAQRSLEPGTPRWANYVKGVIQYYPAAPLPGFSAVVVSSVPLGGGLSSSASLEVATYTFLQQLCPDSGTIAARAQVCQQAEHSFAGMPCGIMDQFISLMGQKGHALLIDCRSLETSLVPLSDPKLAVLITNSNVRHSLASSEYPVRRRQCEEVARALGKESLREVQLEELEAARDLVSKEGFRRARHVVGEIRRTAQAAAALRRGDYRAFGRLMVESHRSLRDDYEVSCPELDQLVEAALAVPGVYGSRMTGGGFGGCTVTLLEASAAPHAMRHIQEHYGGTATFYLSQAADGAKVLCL
Source text: NIH Molecular Libraries Probe Production Centers Network [MLPCN]
NIH Chemical Genomics Center [NCGC]
Assay Submitter (PI): Kent Lai (University of Utah School of Medicine, 50 N Mario Capecchi Drive, Salt Lake City, UT 84132)
Inherited deficiency of galactose-1-phosphate uridyltransferase (GALT) can result in a potentially lethal disorder called Classic Galactosemia (OMIM 230400). Several lines of evidence indicate that an elevated level of galactose-1-phosphate (gal-1-p), the product of galactokinase (GALK), is a major, if not sole, pathogenic mechanism in patients with classic galactosemia. Therefore, finding inhibitors of GALK is a potential novel therapy for this inherent metabolic disease and is the long term goal of this project.
GALK (provided by the assay submitter) was assayed using ATP and D-(+)-Galactose (Sigma-Aldrich cat# G0750) as substrates. Promega Kinase-Glo Plus (cat# V3774) technology was used to detect the residual ATP following kinetic reaction. Briefly, the Kinase-Glo Plus contains Ultra-Glo [2] luciferase and D-luciferin which generates a bioluminescence signal from the remaining ATP.
NCGC Assay Protocol Summary:
Three uL/well of ATP-buffer solution (35 uM ATP, 20mM HEPES pH8.0, 5 mM MgCl2, 60 mM NaCl, 1 mM DTT, 0.01% BSA final concentration) was dispensed into 1536-well, assay plates (Greiner, solid white medium-binding plates) with Aurora Discovery BioRAPTR Flying Reagent Dispenser (FRD; Beckton-Dickenson). Compound solution (23 nL) was transferred to the assay plate using the Kalypsys 1536-pin tool. One uL/well GALK-galactose solution (5 nM GALK, 100 uM galactose, 20 mM HEPES pH8.0, 5 mM MgCl2, 60 mM NaCl, 1 mM DTT, 0.01% BSA final concentration) was then added using the FRD yielding a total kinase reaction volume of 4 uL/ well. After 1 hour of room temperature incubation, 4 uL Kinase-Glo Plus reagent was added for a final assay volume of 8 uL/ well. Luminescence was detected with the ViewLux plate reader (Perkin Elmer, Waltham, MA) after 10 min incubation using a 1 sec exposure time and 2x binning.

SMILES	activity change, negative = inhibition	outcome
COc1cccc(-c2cc(=O)c3ccccc3o2)c1N	0.175%	–
O=c1c(-c2ccc(O)cc2)coc2cc(O)ccc12	1.56%	–
C[N+](C)(C)CCCCCC[N+](C)(C)C	–	inactive
CC(C)OC(=O)C(C)(C)Oc1ccc(C(=O)c2ccc(Cl)cc2)cc1	0.664%	–
CCN1CCC[C@H]1CNC(=O)c1cc(S(N)(=O)=O)ccc1OC	-3.29%	–
CCCCC1C(=O)N(c2ccccc2)N(c2ccccc2)C1=O	-3.78%	–
O=C1NCC2(CCN(CCc3ccccc3)CC2)O1	2.26%	–
CC(C)(C)c1ccc(C(O)CCCN2CCC(C(O)(c3ccccc3)c3ccccc3)CC2)cc1 (configuration not stated)	3.12%	–
CC(=O)N[C@@H](CS)C(=O)O	-1.84%	–
NC(N)=Nc1nc(CSCC/C(N)=N/S(N)(=O)=O)cs1	-0.92%	–
CC1=C(/C=C/C(C)=C/C=C/C(C)=C/C(=O)Nc2ccc(O)cc2)C(C)(C)CCC1	-1.3%	–
O=C1NC(=O)C(c2ccccc2)(c2ccccc2)N1	-2.87%	–
O=C(O)CCc1nc(-c2ccccc2)c(-c2ccccc2)o1	0.148%	–
CCN(CC)CCOC(=O)c1ccc(N)cc1	2.87%	–
NCCS	3.22%	–
CC(=O)c1ccc(S(=O)(=O)NC(=O)NC2CCCCC2)cc1	3.66%	–
CN(C)CCC(c1ccccc1)c1ccccn1 (configuration not stated)	-5.57%	–
CC(=O)CCCCn1c(=O)c2c(ncn2C)n(C)c1=O	-12.4%	–
COc1ccccc1N1CCN(CCCNc2cc(=O)n(C)c(=O)n2C)CC1	-3.89%	–
COC(=O)[C@@H]1[C@H]2C[C@H]3c4[nH]c5ccccc5c4CCN3C[C@@H]2CC[C@@H]1O	-1.53%	–
CC(C)NCC(O)COc1cccc2[nH]ccc12 (configuration not stated)	2%	–
Clc1ccc(Cn2c(CN3CCCC3)nc3ccccc32)cc1	1.6%	–
CCN(CC)CCNC(=O)c1ccc(N)cc1	0.128%	–
CCN(CC)C(=O)c1ccc(O)c(OC)c1	3.12%	–
O=c1cc(-c2ccc(O)cc2)oc2cc(O)cc(O)c12	-3.01%	–
CC/C(=C(\c1ccccc1)c1ccc(OCCN(C)C)cc1)c1ccccc1	-1.88%	–
CCCNC(=O)NS(=O)(=O)c1ccc(Cl)cc1	3.56%	–
